Most compounds without a hit are left out; they make up all but 1.4% or so of the library.
ZTA DNA inh: blocks Epstein-Barr virus ZTA, an EBNA-1 counter-screen | P03206 | ZTA-DNA binding, fluorescence polarization | inhibition, % at 11 µM | 0.15% of 320,000 active | AID 2234; in the data active = inhibition above about 33%
LYPLA2 counter: LYPLA2 inhibitors, primary screen, counter-screen for PME1 inhibitor project, biochemical, fluorescence polarization, FP-Rh probe ABPP; Acyl-protein thioesterase 2 (Homo sapiens), O95372; recombinant LYPLA2; inhibition, % at 5.9 µM; 0.38% of 320,000 active; AID 2177, 2009;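 active = inhibition above the screen-wide mean plus 3 SD, limit set per campaign, cut at about 26% in these data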
Target sequence (O95372 whole entry, looked up): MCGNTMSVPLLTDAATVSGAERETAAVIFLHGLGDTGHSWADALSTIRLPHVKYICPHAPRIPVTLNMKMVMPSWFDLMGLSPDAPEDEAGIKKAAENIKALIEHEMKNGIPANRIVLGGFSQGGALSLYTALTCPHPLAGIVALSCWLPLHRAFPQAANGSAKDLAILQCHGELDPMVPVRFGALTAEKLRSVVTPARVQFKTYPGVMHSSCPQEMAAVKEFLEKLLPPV
LANA-H2B inh: blockers of LANA interaction with H2A/H2B – biochemical, FP readout, HTS, primary screen. Protein LANA1 (Human herpesvirus 8 type P (isolate GK18)), Q9QR71. cell-free LANA-H2A/H2B peptide, fluorescence polarization. inhibition, % (no concentration beside the values). 0.6% of 320,000 active. AID 2629, 2010; in the data active = inhibition mostly above about 10%, no sharp cut-off; inactive = mostly below about 6.7%
LYPLA1 counter: LYPLA1 inhibitors, primary screen, counter-screen for PME1 inhibitor project, biochemical, fluorescence polarization, FP-Rh probe ABPP. 0.16% of 320,000 active. inhibition, % at 5.9 µM. Acyl-protein thioesterase 1 (Homo sapiens), O75608. recombinant LYPLA1. AID 2174, 2009;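 active = inhibition above the mean of all tested compounds plus 3 SD, set per campaign, cut at about 14% in these data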;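 note: inhibitors block serine hydrolase probe labeling of LYPLA1 so polarization falls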
Target sequence (O75608 whole entry, looked up): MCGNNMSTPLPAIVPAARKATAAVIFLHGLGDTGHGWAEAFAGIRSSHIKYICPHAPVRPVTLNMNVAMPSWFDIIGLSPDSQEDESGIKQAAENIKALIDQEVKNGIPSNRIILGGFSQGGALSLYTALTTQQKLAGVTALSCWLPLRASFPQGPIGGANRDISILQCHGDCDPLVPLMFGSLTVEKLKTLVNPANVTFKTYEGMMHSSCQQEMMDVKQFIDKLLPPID
EBNA-1 inhibitor: EBNA-1 DNA-binding inhibitors, primary screen, biochemical, fluorescence polarization; inhibition, % at 14.8 µM; 0.34% of 300,000 active; in the data active = inhibition above about 28%
EBNA-1 inh conf: EBNA-1 DNA-binding inhibitors, retest, confirmation, biochemical, fluorescence polarization, triplicate. shares compounds with EBNA-1 inhibitor. 35% of 830 active. Recombinant EBNA-1 DBD, Cy5-DNA fluorescence polarization. inhibition, % at 14.8 µM;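 active = mean inhibition across replicates above a set limit taken from the earlier primary screen, cut at about 28% in these data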
ZTA DNA inh trip: EBV Zta DNA binding inhibitors, counter-screen for EBNA-1 inhibitor project, biochemical, fluorescence polarization, triplicate; shares compounds with EBNA-1 inhibitor; Zta-ZRE DNA binding, Cy5 fluorescence polarization; inhibition, % at 11.1 µM; 830 tested, under 10 active;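 active = mean inhibition over triplicates above a set limit taken from the primary EBNA-1 screen, cut at about 37% in these data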;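 note: purified full length Zta protein with Cy5 labeled ZRE DNA probe; inhibitors lower polarization by freeing the labeled DNA probe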
Numbers stand for hits; - = inactive; . = no result shown.

SMILES	ZTA DNA inh	LYPLA2 counter	LANA-H2B inh	LYPLA1 counter	EBNA-1 inhibitor	EBNA-1 inh conf	ZTA DNA inh trip
CC(C)NC(=O)C(Sc1ccccc1)c1ccccc1 (stereo unspecified)	-	-	-	-	39.1	-	-
COc1cc(Cn2c(N)c(C#N)c3nc4ccccc4nc32)cc(OC)c1	-	-	-	-	92	-	-
COc1ccccc1NC(=O)CCn1c(=S)oc2ccccc21	-	-	-	-	-	.	.
O=C(O)CCN1C(=O)/C(=C/c2ccc(-c3nc4ccccc4s3)o2)SC1=S	-	-	-	-	-	.	.
CC(=O)N1c2ccc(S(=O)(=O)NCC3CCC(C(=O)NCc4ccc(C)o4)CC3)cc2CC1C (stereo unspecified)	-	-	-	-	-	.	.
Cc1nc(N2CCC(C)CC2)c2c(C)c(C(=O)Nc3cccc(C(F)(F)F)c3)sc2n1	-	-	-	-	-	.	.
O=C1N=C(N2CCCCC2)S/C1=C\c1cn[nH]c1-c1ccccc1	-	-	-	-	90.8	-	-
CC(C)c1ccccc1NC(=O)CSc1n[nH]c(=O)n1C1CC1	-	-	-	-	.	.	.
O=C(Cc1cccc2ccccc12)Nc1ccc(-c2cc3ccccc3oc2=O)cc1	-	-	-	-	29.1	-	-
Cc1cccc(Oc2coc3cc(OC(=O)c4cccs4)ccc3c2=O)c1	-	-	-	-	-	.	.
CCC(c1nnnn1C1CCCC1)N1CCN(c2cccc(OC)c2)CC1 (stereo unspecified)	-	-	-	-	-	.	.
O=C(Nc1cc(Cl)cc(Cl)c1)c1ccc(Cn2c(=O)[nH]c3ccsc3c2=O)cc1	-	-	-	-	35.8	29.4	-
O=C(NNC(=O)C1CCN(S(=O)(=O)c2ccc(Cl)cc2)CC1)c1ccc(S(=O)(=O)N2CCCCC2)cc1	-	-	-	-	31.3	-	-
CNC(=S)N/N=C/c1ccc(OCC(=O)Nc2c(C)cc(C)cc2C)c(OC)c1	-	-	-	-	-	.	.
Cc1oc2c(C)c(O)ccc2c(=O)c1-c1cnn(-c2ccccc2)c1	-	-	-	-	-	.	.
c1ccc(-c2noc(C3CCC3)n2)nc1	-	-	-	-	-	.	.
COCCn1c(SCC(=O)Nc2ccccc2OC)nc2c([nH]c3ccccc32)c1=O	-	-	-	-	30	-	-
C=CCn1c(SCC(=O)Nc2ccccc2OC)nc2c([nH]c3ccccc32)c1=O	-	-	-	-	40	-	-
O=C(Nc1ccc(Oc2ccccc2)cc1)C1CC1	-	-	-	-	-	.	.
COCCN1CCN(C(=O)C2CCC(=O)N(Cc3cccc(C(F)(F)F)c3)C2)CC1 (stereo unspecified)	.	.	-	.	.	.	.
CCN1/C(=C/C=C/c2sc3ccccc3[n+]2CC)Sc2ccccc21	-	-	-	-	-	.	.
CN1C(=O)N(C)C2(c3ccccc3)Nn3c(s/c(=C/c4ccco4)c3=O)=NC12c1ccccc1 (stereo unspecified)	-	-	-	-	44.7	77.1	-
CC(/C=C1\SC(=S)N(c2ccc(C(=O)O)cc2)C1=O)=C\c1ccccc1	-	-	-	-	36	-	-
CC1c2cc3c(cc2CCN1C(=O)c1cccc(F)c1)OCCCO3 (stereo unspecified)	-	-	-	-	-	.	.
O=C(CCN1CCOCC1)NC1CCCN(Cc2ccccc2F)C1 (stereo unspecified)	-	-	-	-	-	.	.
SMILES	ZTA DNA inh	LYPLA2 counter	LANA-H2B inh	LYPLA1 counter	EBNA-1 inhibitor	EBNA-1 inh conf	ZTA DNA inh trip
Cc1cc(C(=O)CN2C(=O)NC3(CCCc4sccc43)C2=O)c(C)n1-c1ccc(Cl)cc1 (stereo unspecified)	-	-	-	-	33.8	-	-
CCn1cc(C(=O)NCc2cccc(C(F)(F)F)c2)c(=O)c2ccc(C)nc21	-	-	-	-	-	.	.
OCC[C@@H]1C[C@@H](O)[C@H](O)[C@@]2(Cc3ccccc3CCO2)O1	-	-	-	-	-	.	.
CN1CCN(c2ccc(-c3cccc(NC(=O)COc4ccc(Cl)cc4Cl)c3)nn2)CC1	-	-	-	-	28	51	-
CC(=O)c1cc(C)ccc1OC(=O)c1cccc2nc(C)oc12	-	-	-	-	81.2	-	-
CCOC(=O)COc1cccc2c(=O)n(CC(=O)N3CCc4ccccc43)ccc12	-	-	-	-	36.4	-	-
CC(C)(C)CC(C)(C)NC(=O)/C=C/C(=O)O	-	-	-	-	-	.	.
O=C(CCn1c(=S)[nH]c2ccccc2c1=O)Nc1cccc(Cl)c1	-	-	-	-	27.7	-	-
CCN(CC)CCOC(=O)c1ccc(N/C=C(/C#N)c2nc(-c3ccc4c(c3)OCO4)cs2)cc1	-	-	-	-	-	.	.
N#C/C(=C/c1ccc(N2CCCC2)c([N+](=O)[O-])c1)c1nc2ccccc2[nH]1	-	-	-	-	-	.	.
COc1ccc(Cn2cccc(NC(=O)Nc3cccc(C#N)c3)c2=O)cc1	-	-	-	-	105.7	117.3	-
O=C(NCc1ccccc1Cl)C1CCC(=O)N(CC2CCCCC2)C1 (stereo unspecified)	-	-	-	-	-	.	.
COc1ccc(N=C2NC(=O)/C(=C/C=C/c3ccccc3)S2)cc1	-	-	-	-	32	29	-
CCN1CCN(C(=S)NC(=O)c2cccs2)CC1	-	-	-	-	-	.	.
CCOc1ccc(Nc2nnc(SCc3nc4ccccc4c(=O)[nH]3)s2)cc1	-	-	-	-	37.9	51.9	-
Cc1ccc(/C=C2\SC(=S)N(CCC(=O)NNC(=O)c3ccc(O)cc3)C2=O)cc1	-	-	-	-	29	57	-
CCC(=O)c1ccc(N2CCN(C(=O)c3ccc(F)cc3)CC2)c(F)c1	-	-	-	-	-	.	.
CC(=O)C1=C(O)C(=O)N(CCCn2ccnc2)C1c1ccc(Br)cc1 (stereo unspecified)	-	-	-	-	39.7	-	-
COC(=O)C1=C(C)NC2=C(C(=O)c3ccccc32)C1c1cccc(OC)c1 (stereo unspecified)	-	-	-	-	27.9	37.7	-
COc1ccccc1CN(C)C(=O)CN1CCN(S(=O)(=O)c2ccc3c(c2)OCCCO3)CC1	-	-	-	-	.	.	.
CC(C)c1ccc(OCC(=O)Nc2ccccc2C(=O)N2CCOCC2)cc1	-	-	-	-	-	.	.
CCOC(=O)Nc1ccc(N2CCOCC2)c(S(=O)(=O)N2CCOCC2)c1	-	-	-	-	-	.	.
Cc1ccccc1-c1nsc(SCC(=O)Nc2ccc3c(c2)OCO3)n1	-	-	-	-	31	-	-
Cc1ccc(C(=O)CSc2nnc(-c3c[nH]c4ccccc34)o2)cc1	-	-	-	-	28.9	-	-
